From PubChem
HT1080NT lethal = kills 2HG-producing HT-1080-NT fibrosarcoma cells; Potency, µM (titrated, usually from 46.1 µM), without a hit: at the highest dose activity, negative = less viability, usual class: cytotoxic; actives 1.6% (n = 360,000); HT-1080-NT fibrosarcoma viability, CellTiter-Glo ATP luminescence, 48 h;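 also: NT is the 2HG producing partner of a matched IDH1 knockdown line; 0% = DMSO-treated cells and -100% = media-only wells without cells; nearly all actives have a fitted effect of over 55% in size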
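Compounds were tested in concentration-response format on HT-1080-NT cells for 48 hours at 37 degrees C. Cell viability came from CellTiter-Glo luminescence; curves were classified by r2, response magnitude and activity.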
TGFb SMAD3 inh = TGF-b pathway inhibition | Potency, µM (highest dose often 46.1 µM), for the others: at the top dose activity, negative = inhibition, actives largely listed as inhibitors | AID 588855 | HepG2 CAGA-GFP TGF-b/SMAD3 reporter, GFP fluorescence, 18 h; TGF-beta stimulated, 500 pg/mL final | actives 1.2% (n = 410,000); also: % is scaled to controls: 0 for no effect and ±100 for the full control effect; nearly all actives have a fitted effect of over 65% in size
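Per well, imaged GFP fluorescence of HEPG2 CAGA-GFP cells gives the signal; cells get compound, then TGF-beta (500 pg/mL final), 18 h at 37 degrees C; %Activity versus -TGF-beta and +DMSO controls.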
ATXN2 expr inh = ATXN2 expression inhibition. HEK-293 ATXN2-luciferase reporter, luminescence, 24 h. Potency, µM (highest dose often 57 µM), for inactives: top-dose activity change, negative = inhibition, usual class: inhibitors. AID 1745845. actives 0.72% (n = 360,000); also: % is scaled to controls: 0 for no effect and ±100 for the full control effect; nearly all actives have a fitted effect of over 55% in size
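qHTS (up to 57 uM final) was run with 24 h compound exposure of reporter cells at 37 °C. Each well was multiplexed: SteadyGlo luminescence measured ATXN2-luciferase expression after a fluorogenic Gly-Phe-AFC viability readout (25 uM final).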
HepG2 tox = HepG2 cytotoxicity, counter-screen for TGF-b inhibitors. HepG2 CAGA-GFP viability, ATP luminescence, 18 h. Potency, µM (doses to about 46.1 µM), without a hit: top-dose activity change, negative = cytotoxicity, usual class: cytotoxic. actives 0.76% (n = 410,000). AID 588856
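CellTiter-Glo luminescence gave cytotoxicity after 18 hours at 37 degrees C. The cells were HepG2 CAGA-GFP in 1% FBS DMEM, stimulated with 500 pg/mL TGF-beta after compound addition. %Activity was normalised to no-cell wells (complete cell-killing) and DMSO (no toxicity), and curves were fitted and classified.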
S2 tox = cell viability loss in ATXN counter-screen. S2 cells (HEK-293 line with an ATXN2-luciferase reporter) viability, CellTiter-Fluor protease fluorescence, 24 h. Potency, µM (doses to about 56.7 µM), actives largely listed as cytotoxic. actives 0.49% (n = 400,000); also: nearly all actives have a fitted effect of over 40% in size
HT1080 IDH1KD tx = toxicity to HT-1080 IDH1 knockdown cells (counter line); Potency, µM (doses to about 46.1 µM), for inactives: at the highest dose activity, negative = toxicity, most hits filed as cytotoxic; AID 686971; HT-1080 IDH1 knockdown viability, ATP luminescence, 48 h; actives 2% (n = 360,000);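 also: 0% = DMSO wells and -100% = cell-free medium wells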
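Cytotoxicity counter-line: IDH1KD HT-1080, 48 h, CellTiter-Glo. Curves classed by r2, magnitude and activity.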
The depositor's hits bear a star; i = inactive; ? = inconclusive; . = no result shown; [ ] = dose if it differs, or a comment. A selection follows. Calls follow the shape of the dose curve; as a rule, active = well fitted curve in the direction sought with a large enough effect; inconclusive = small, poorly fitted or top-dose-only effect, or another doubt; inactive = no such curve, though single readings can be large; an effect the other way counts as inactive or inconclusive. Potency is read from the fitted curve at half-maximal effect.

SMILES | HT1080NT lethal | TGFb SMAD3 inh | ATXN2 expr inh | HepG2 tox | S2 tox | HT1080 IDH1KD tx
Cc1ccc2c(c1)C1CN(C)CCC1N2C(=O)c1ccccc1NS(=O)(=O)c1cccc(C(F)(F)F)c1 (configuration not stated) | -28% | 0% | -2% | -10% | i | ?
COc1ccc(CN2CCN(C(=O)Cn3c(=O)oc4cc(Cl)ccc43)CC2)c(OC)c1OC | -4% | ? | . | -22% | ? | -21%
ClCCN(CCCl)c1ccc(/C=C/c2ccnc3ccccc23)cc1 | . | -11% | . | -33% | . | .
Cc1ccc(-c2cc(-c3ccccc3)cc(-c3ccccc3)[n+]2-c2ccccc2C(=O)O)cc1 | -26% | ? | ? | -40% | ? | -13%
COc1cccc(CNCCc2c[nH]c3ccccc23)c1 | -9% | 0% | ? | -8% | i | -4%
Cc1ccc(-n2c(C)cc(/C=N/NC(=O)c3ccc(CN4CCOCC4)cc3)c2C)cc1 | -15% | -1% | -20% | -11% | i | ?
Cc1ccc2oc(=O)n(CC(=O)c3ccc(F)cc3)c2c1 | 19% | -14% | -10% | 1% | i | 4%
COc1cc2c(c(OC)c1OC)-c1ccc(O)c(=O)cc1[C@H](N)CC2 | . | . | . | . | i | .
CCC(C)C(C)(COC(N)=O)COC(N)=O (configuration not stated) | . | . | 2% | . | i | .
Cc1ccc(C(=O)COC(=O)c2cccc(NC(=O)c3ccc(Br)cc3)c2)cc1 | . | 2% | 10% | -17% | ? | .
CNCCCN1c2ccccc2CCc2ccccc21 | ? | 24% | ? | -32% | ? | ?
Nc1c(C(=O)NCc2ccco2)c2nc3ccccc3nc2n1CCN1CCOCC1 | ? | -15% | ? | -26% | i | ?
COc1cc2c(c(OC)c1OC)-c1ccc(C(=O)O)cc1[C@@H](NC(C)=O)CC2 | . | 3% | 0% | 14% | i | .
CCOc1ccc(-c2cc(C)[n+](CCO)c(-c3ccc(OCC)cc3)c2)cc1 | ? | -9% | 21%[11.3 µM] | -23% | i | ?
C[C@]12C[C@H]3S[C@H]3C[C@@H]1CC[C@@H]1[C@@H]2CC[C@]2(C)[C@@H](O)CC[C@@H]12 | . | . | . | . | i | .
CCOC(=O)C(C)Oc1cc(C)cc2oc(=O)c3c(c12)CCCC3 (configuration not stated) | -1% | -4% | 59% | -7% | i | -8%
C[N+]1(C)[C@@H]2CC(OC(=O)[C@H](CO)c3ccccc3)C[C@H]1[C@H]1O[C@@H]12 (some centres not stated) | . | . | -2% | . | . | .
CN[C@@H]1Cc2cccc3[nH]c(=O)n(c23)C1 | . | . | -3% | . | . | .
CCC(=C(c1ccc(O)cc1)c1ccc(OCCN(C)C)cc1)c1ccccc1 | 0% | 7% | -1% | -5% | i | 0%
COc1ccccc1NC(=O)Cn1c(=O)n(-c2cccc(Cl)c2)c(=O)c2sc3ccccc3c21 | . | 0% | -2% | 3% | i | .
COc1ccc(OC)c(C[C@H](C)N)c1 | . | . | . | . | i | .
CC(=CCCC1=CCC(C2=CC(=O)OC2O)OC1O)CCC1=C(C)CCCC1(C)C (configuration not stated) | . | . | -6% | . | . | .
CCc1ccc(NC(=O)c2cnc3sc(N4CCCC4)nn3c2=O)cc1 | . | ? | . | -8% | . | .
Cc1ccc2c(c1)[C@]13CCCC[C@@H]1[C@H](C2)N(C)CC3 | . | . | . | . | i | .
CC(C)(C)C1CCc2onc(C(=O)O)c2C1 (configuration not stated) | 4% | 10% | 0% | 2% | ? | 1%
Cc1cccc(NC(=O)Cn2cc(C(=O)c3ccccc3)c3ccccc32)c1C | . | -25% | -15% | -14% | i | .
O=[N+]([O-])c1ccccc1CCl | -5% | -1% | 17% | 1% | i | 14%
